Screening results: PubChem, National Center for Advancing Translational Sciences (NCATS)
Only some compounds are listed: those with a hit (about 5.9% of all), similar ones and a draw of the others.
RORg inh: inhibitors of mouse ROR gamma transcriptional activity | P51450 | Drosophila S2 Gal4-RORgamma UAS-luciferase reporter, 20 h | Potency, µM (highest dose often 53.6 µM), for the others: at the top dose activity change, negative = inhibition, actives largely listed as inhibitors | actives 5.4% (n = 310,000) | AID 2551; also: % is scaled to controls: 0 for no effect and ±100 for the full control effect; nearly all actives have a fitted effect of over 60% in size
Target sequence (P51450 whole entry, looked up, the tested form may be a part): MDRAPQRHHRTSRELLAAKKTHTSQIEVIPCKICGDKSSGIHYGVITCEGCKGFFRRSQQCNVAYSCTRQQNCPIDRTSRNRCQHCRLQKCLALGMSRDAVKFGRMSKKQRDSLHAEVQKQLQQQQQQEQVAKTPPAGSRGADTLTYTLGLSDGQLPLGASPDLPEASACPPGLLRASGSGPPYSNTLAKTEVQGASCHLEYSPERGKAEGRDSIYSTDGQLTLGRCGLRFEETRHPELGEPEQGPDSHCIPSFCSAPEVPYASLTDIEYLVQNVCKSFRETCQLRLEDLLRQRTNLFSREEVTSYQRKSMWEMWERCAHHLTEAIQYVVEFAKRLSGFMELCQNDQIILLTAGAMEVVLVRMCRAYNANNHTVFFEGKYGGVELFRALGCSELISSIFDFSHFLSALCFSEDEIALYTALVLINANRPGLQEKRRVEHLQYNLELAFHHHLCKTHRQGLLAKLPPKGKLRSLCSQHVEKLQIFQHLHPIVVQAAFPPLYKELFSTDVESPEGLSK
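Stably transfected Drosophila Schneider cells are the test system, with ROR gamma fused to Gal4 and luciferase under UAS control; luminescence is read after 20 hr of 700 uM copper sulfate induction at ambient temperature.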
GLP1R ag: agonists of human GLP-1 receptor | HEK293 GLP-1R CRE-luciferase, luminescence, 4-6 h; cells express a hypersensitive GLP-1R form | actives 0.007% (n = 380,000) | P43220 | Potency, µM (series often up to 45.6 µM), for inactives: top-dose activation, usual class: activators; also: % of control where 0% means no effect
VP16 counter: inhibits Gal4-VP16 luciferase reporter, ROR gamma counter-screen; AID 2546; Drosophila S2 Gal4-VP16 UAS-luciferase, luminescence, 20 h; actives 3.5% (n = 310,000); Potency, µM (titrated, usually from 53.6 µM), inactives show at the highest dose activity, negative = inhibition, actives largely listed as inhibitors;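 also: Gal4-VP16 expression switched on by copper sulfate through the metallothionein promoter; % is scaled to controls: 0 for no effect and ±100 for the full control effect; nearly all actives have a fitted effect of over 50% in size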
GLP1R cytotox: cytotoxicity counter-screen for GLP-1 receptor inverse agonists | Potency, µM (series often up to 38.3 µM), for the others: top-dose activity change, negative = inhibition, hits mostly inhibitors | actives 0.13% (n = 410,000) | HEK293 cAMP-luciferase reporter cells, luminescence, 24 h;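 also: loss of luciferase light is scored as toxicity; % is scaled to controls: 0 for no effect and ±100 for the full control effect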
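Here, cytotoxicity is scored as loss of luminescence. The MLSMR collection was tested on cells seeded in medium containing 10% Nu serum, with a 24 hr compound exposure preceded by 12 hours of culture.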
GLP-1R inv ag: inverse agonists of human GLP-1 receptor; P43220; HEK293 GLP-1R CRE-luciferase, luminescence, 24 h; GLP-1R form is constitutively active; Potency, µM (titrated, usually from 38.3 µM), without a hit: at the highest dose activity change, negative = inhibition, usual class: inhibitors; actives 1.6% (n = 410,000); also: % is scaled to controls: 0 for no effect and ±100 for the full control effect; nearly all actives have a fitted effect of over 55% in size
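GLP-1R inverse agonism mode: basal reporter luminescence in engineered HEK293 cells measured after one day of compound exposure at 37 deg C, with a 12 min room-temperature detection step.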
* hit, by the source's call; ? = inconclusive; · = not tested or not shown; [ ] = dose if it differs, or a comment. Calls follow the shape of the dose curve; as a rule, active = well fitted curve in the direction sought with a large enough effect; inconclusive = small, poorly fitted or top-dose-only effect, or another doubt; inactive = no such curve, though single readings can be large; an effect the other way counts as inactive or inconclusive. Potency is read from the fitted curve at half-maximal effect.

SMILES	RORg inh	GLP1R ag	VP16 counter	GLP1R cytotox	GLP-1R inv ag
O=C(CSc1n[nH]c(-c2ccccn2)n1)Nc1cccc(Cl)c1	1.78µM*	-1.3%	2.82µM*	?	-11.5%
COc1ncc2nc(-c3ccc(F)cc3)c(=O)n(-c3ccccc3)c2n1	0.3%	·	-0.7%	·	·
CCCCn1c(SCC(=O)Nc2cccc(OC)c2)nc2ccc(N3CCOCC3)cc2c1=O	5.01µM*	8.5%	12.6µM*	-4.7%	-13.6%
FC(F)(F)c1ccc(/C=N/NC(=S)NC2CCCCC2)cc1	0.631µM*	0.4%	4.47µM*	?	-5.3%[7.66 µM]
O=C(Nc1cccc(Cl)c1)N1N=CCC1c1ccccc1 (stereo not given)	-33.7%	8.7%	-11.5%	-22.1%	?
CC(/C=C/c1cccc([N+](=O)[O-])c1)=N\NC(=O)c1ccncc1	5.01µM*	-14.5%	10µM*	-7.5%	21.0%
CCOC(=O)C(CS)NCCN[C@@H](CS)C(=O)OCC (stereo not given in full)	-26.7%	-0.9%	-16.5%	·	·
Cc1ccc(NC2=CC(=O)c3sc(C)nc3C2=O)cc1	2.24µM*	·	2.51µM*	·	·
CC(Sc1ccc(Cl)cc1)C(=O)NCC(c1ccco1)N1CCCCC1 (stereo not given)	·	-4.8%	·	-4.2%	11.2µM*
Cc1cccc(NC(=S)NCC(c2ccccc2)N(C)C)c1 (stereo not given)	3.16µM*	8.9%	10µM*	-9.8%	-27.9%
Cc1cc(C)c2nc(N3CCC(C(=O)NCC4CCCO4)CC3)sc2c1 (stereo not given)	23.6%	-0.7%	-9.9%	-1.6%	?
Cc1oc2cc3oc(=O)c(CCC(=O)NCCc4ccccc4F)c(C)c3cc2c1C	·	·	·	-9.7%	-10.0%
COc1ccc(NC(=S)Nc2ccc(F)cc2)cc1	?	-4.7%	?	5.7%	8.2%
O=C(c1ccccc1F)N1CCN(c2ccc([N+](=O)[O-])c3cccnc23)CC1	5.3%	10.2%	21.0%	-5.1%	15.5%
S=c1[nH]nc(-c2ccccn2)n1/N=C/c1ccccc1	?	17.2%	-3.2%	-2.8%	21.7%
Cc1cccc(NC(=S)N2CCN(c3ccccc3F)CC2)c1C	8.91µM*	-0.2%	10µM*	-10.5%	?
CCOc1ccc2nc(N3CCCC(C(=O)NCCc4ccc(OC)cc4OC)C3)sc2c1 (stereo not given)	·	·	·	-18.6%	?
COc1cccc(/C=N/NC(=S)Nc2cccnc2)c1	2.51µM*	14.5%	3.16µM*	?	?
CCN(CC)S(=O)(=O)c1cccc(C(=O)N/N=C/c2ccc(O)c(O)c2O)c1	-31.8%	-17.7%	-7.4%	7.2%	-1.0%
CCOC(=O)c1c(NC(=S)Nc2ccccc2)sc2c1CCN(CCc1ccccc1)C2	-7.6%	·	1.1%	·	·
CCCOc1ccc(CSC(=N)N)cc1C(=O)OC	10.7%	8.8%	-0.6%	-3.4%	?
O=C(N/N=C\c1c(O)ccc2ccccc12)c1ccc(Cn2cccn2)o1	2.51µM*	-1.0%	12.6µM*	127.8%	-34.9%
C/C(=N\Nc1nc(C)cc(-c2ccccc2)n1)c1ccc(O)cc1	?	15.0%	?	?	-15.7%
C/C(CCN1CCc2nc(-c3ccccc3)c(-c3ccccc3)cc2C1)=N\O[C@@H](C)CN1CCCCc2nc(C)c(C)cc21	-13.2%[10 µM]	·	-0.9%[10 µM]	·	·
Cc1ccc(NS(=O)(=O)c2cc(Br)cc3c2N(C(=O)C2CC2)CC3)cc1C	·	·	·	-27.4%	?
SMILES	RORg inh	GLP1R ag	VP16 counter	GLP1R cytotox	GLP-1R inv ag
CN(C)c1ncc2nc(-c3ccc(Cl)cc3)c(=O)n(-c3ccccc3)c2n1	-8.5%	·	-3.4%	·	·
Cn1c(SCc2ccc(C(F)(F)F)cc2)nc2c([nH]c3ccccc32)c1=O	·	·	·	3.9%	12.1%
CN1CCc2cc(O)c(O)cc2C1Cc1ccc(O)c(O)c1 (stereo not given)	4.0%	·	-11.9%	·	·
O=C(NC(=S)N1CCCCC1)c1cccs1	0.794µM*	4.1%	1.26µM*	?	-23.3%
CN(C)c1ccc(/C=N/Nc2nc3ccccc3o2)cc1	6.31µM*	-0.4%	11.2µM*	-21.5%	3.55µM*
COc1cccc(CNC(=O)CN(c2ccc(C)cc2)S(=O)(=O)N(C)C)c1OC	·	0.1%	·	8.7%	0.0%
CC1CCCN(C(=O)c2ccc(OC3CCN(CCc4ccccc4)CC3)cc2)C1 (stereo not given)	11.1%	2.6%	-10.3%	?	8.91µM*
CCCCNC(=S)N/N=C/c1cccc(OCC)c1O	4.47µM*	12.3%	12.6µM*	?	?
COc1ccccc1NC(=O)C(=O)N/N=C/c1cccs1	2µM*	-7.4%	3.16µM*	-10.8%	19.4%
Cc1ccc(C)c(N2CCN(c3nc4ccccc4c(=O)n3-c3ccc(Cl)cc3)CC2)c1	·	·	·	0.1%	-13.7%
COCCNC(=O)c1ccc(S(=O)(=O)N2CCCc3ccccc32)cc1	-5.2%	1.8%	15.8µM*	-5.4%	-4.7%
Cc1cccc(C(=O)NNC(=O)c2ccccc2O)c1	12.6µM*	-3.9%	?	-1.2%	?
CCOC(=O)c1ccc(NC(=O)c2c(NCc3cccs3)sc3c2CCCCC3)cc1	·	·	·	3.2%	-17.5%
CCOC(=O)C1=C(C)NC(C)=C(C(=O)OCC)C1c1cccs1	5.2%	-0.9%	-9.6%	6.1%[1.53 µM]	-26.2%
COc1ccc2cc(C(=O)C3CCCN(Cc4ccccn4)C3)ccc2c1 (stereo not given)	3.16µM*	6.9%	?	?	?
C/C(=N\O)C(=O)NCc1ccccn1	7.0%[0.365 µM]	-2.5%	·	-5.7%	14.0%
CO[C@@H]1/C=C\CC(=O)N[C@@H](C)C(=O)OC[C@@H](OC)[C@H](C)/C=C\CC(=O)OC[C@H]1C	16.0%[10 µM]	·	-2.2%[10 µM]	·	·
O=C(/C=C/c1cccc(F)c1)c1ccc(N2CCOCC2)cc1	?	10.3%	22.4µM*	-38.7%	7.3%
Cc1ccc(-n2c(-c3ccc(Cl)cc3Cl)n[nH]c2=S)cc1	3.16µM*	-2.2%	5.01µM*	?	-15.6%
Cc1ccc(O)c(C(=O)CC(=O)c2ccccc2Cl)c1	7.08µM*	7.7%	12.6µM*	-3.9%	?
COc1ccc2[nH]c(C)c(CCN(Cc3cccs3)C(=S)Nc3ccc(F)cc3)c2c1	-35.1%	-4.4%	-26.7%	-17.6%	?
O=C(c1ccc(Cl)cc1)c1c[nH]c(C(=O)NNc2ccccc2)c1	-0.8%	1.7%	-13.6%	?	2µM*
Cc1cccn2cc(-c3cccc(NC(=O)C(C)C)c3)nc12	·	·	·	0.1%	-2.7%
COc1c(Br)cc(/C=N/n2c(-c3ccccc3)n[nH]c2=S)c(O)c1Br	12.6µM*	-7.9%	?	39.0%	?
